SMILES strings stand for the structures. Inconclusive results are not listed. Calls of active or inactive are those of the source. Rule for the calls: active = hit-call score of the fitted dose curve at least 0.9, where 1 is the maximum; inconclusive = response in the unintended direction; inactive = score below 0.9.

This note sets out measurements from PubChem BioAssay AID2283312 (EPA ToxCast).

Chain of rat Vasoactive Intestinal Peptide Receptor (VIP), Non-selective Binding, Vipr1 (gene 24875) (P30083 whole entry, looked up): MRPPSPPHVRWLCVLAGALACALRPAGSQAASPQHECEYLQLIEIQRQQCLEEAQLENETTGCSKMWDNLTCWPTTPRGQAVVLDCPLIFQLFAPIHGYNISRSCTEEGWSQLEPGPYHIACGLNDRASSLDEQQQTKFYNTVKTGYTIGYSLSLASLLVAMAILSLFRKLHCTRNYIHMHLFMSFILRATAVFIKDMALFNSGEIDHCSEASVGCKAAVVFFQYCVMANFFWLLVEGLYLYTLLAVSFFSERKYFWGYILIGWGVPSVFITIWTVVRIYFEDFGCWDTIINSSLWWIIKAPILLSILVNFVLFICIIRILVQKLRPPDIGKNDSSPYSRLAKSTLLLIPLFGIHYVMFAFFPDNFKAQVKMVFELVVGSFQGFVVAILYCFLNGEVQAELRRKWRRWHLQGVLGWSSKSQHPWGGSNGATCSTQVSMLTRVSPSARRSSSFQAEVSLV

The target in this assay is rat Vasoactive Intestinal Peptide Receptor (VIP), Non-selective Binding, Vipr1 (gene 24875) (UniProt P30083). As to the kind of experiment: NVS_GPCR_rVIP_NonSelective: NovaScreen (NVS) G Protein-Coupled Receptor Assay for rat Vasoactive Intestinal Peptide Receptor (VIP), Non-selective Binding. The procedure:
NVS_GPCR_rVIP_NonSelective is a biochemical, single-readout assay that uses extracted gene-proteins from Rat forebrain membranes in a tissue-based cell-free assay. Measurements were taken 1 hour after chemical dosing in a 96-well plate.NVS_GPCR_rVIP_NonSelective is one of one assay component(s) measured or calculated from the NVS_GPCR_rVIP_NonSelective assay. It is designed to make measurements of radioligand binding, a form of binding reporter, as detected with scintillation counting signals by Filter-based radiodetection technology.Data from the assay component NVS_GPCR_rVIP_NonSelective was analyzed into 1 assay endpoint. This assay endpoint, NVS_GPCR_rVIP_NonSelective, was analyzed in the positive analysis fitting direction relative to DMSO as the negative control and baseline of activity. Using a type of binding reporter, loss-of-signal activity can be used to understand changes in the binding as they relate to the gene Vipr1. Furthermore, this assay endpoint can be referred to as a primary readout, because the performed assay has only produced 1 assay endpoint. To generalize the intended target to other relatable targets, this assay endpoint is annotated to the gpcr intended target family, where the subfamily is secretin receptor.
Binding assays used specific radioligands (tritiated, iodinated) with non-radioactive competitive displacement ligands in agonist or antagonist protocols (as indicated) and various reference compounds and inhibitors to titrate specific binding to receptors and transporters. Most enzyme assays (CYPs, kinases, phosphatases, proteases, HDACs) used recombinant protein and specific substrates (fluorescence mostly, some colorimetric and radioactive) and inhibitors, followed by a biochemical separation of substrate and product. All assays for the biochemical HTS were initially run in duplicate at a single concentration (10 uM for CYP450 assays and 25 uM for all others). Assay-chemical combinations meeting a pre-defined threshold (e.g., 30% inhibition and other criteria defined below) were then run in singleton concentration-response format with maximum concentration of 20 uM for CYPs and 50 uM for all others. Each assay was run with positive and negative controls, and concurrent controls on every plate. The follow-up (secondary) screen tested active chemical-pairs in concentration series, as well as a few additional assays not tested in the primary screen, some selected negative inactives, and several cases re-run in the concentration series for confirmatory purposes.
As for `COCC(C)OCC(C)OCC(C)O` (stereo not given), the result was inactive.
On to `CCCCCCCCCC`, for which the outcome was inactive.
As a reminder, the AC50 is the midpoint of the concentration-response curve, whichever way the signal moves. In the case of `CCOC(=O)O[C@H](C)OC(=O)c1ccc2c(c1)cc(C(=O)NC1CCN(C(C)C)CC1)n2Cc1cc(-c2ccc(Cl)s2)on1`, the AC50 is 23.6 µM (active).
With `O=C(NO)C1(NS(=O)(=O)c2ccc(Oc3ccc(F)cc3)cc2)CCOCC1`, the call was inactive.
For `O=C(N[C@@H](c1ccccc1)[C@@H]1CCCCN1)c1cccc(C(F)(F)F)c1Cl`, the result was inactive.
On to `CC(C)(c1ccc(O)cc1)c1ccc(O)cc1`, for which the outcome was inactive.
Same read-out and setting: next, `c1ccc(Nc2ccccc2)cc1`: “inactive”; `CN(C)C(=O)C1(N2CCCCC2)CCN(CC[C@@]2(c3ccc(Cl)c(Cl)c3)CN(C(=O)c3ccccc3)CCO2)CC1`: “inactive”.
The same measure, in the same setting: with `CC(=O)NC1(c2cccc(F)c2)CCN(CC[C@@]2(c3ccc(Cl)c(Cl)c3)CN(c3ccccc3)C(=O)CO2)CC1` the entry was “inactive”; with `NCc1cccc(C2CCN(C(=O)c3ccc(C#Cc4ccccc4F)o3)CC2)c1`, “inactive”.
